Calls of active or inactive are those of the source. Rule for the calls: active = hit-call score of the fitted dose curve at least 0.9, where 1 is the maximum; inactive = score below 0.9.
What was measured:
[1] = read-out: Thrombomodulin, THBD (gene 7056); test: BSK_CASM3C_Thrombomodulin: BioMAP Diversity Plus: CASM3C Assay for Thrombomodulin Biomarker Activity (AID 2283051); conditions: primary human coronary artery smooth muscle cells; actives raise or lower the signal;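 note: thrombomodulin protein level measured by ELISA 24 h after dosing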
[2] = read-out: Tissue Factor, F3 (gene 2152); test: BSK_CASM3C_TissueFactor: BioMAP Diversity Plus: CASM3C Assay for Tissue Factor Biomarker Activity (AID 2283052); conditions: primary human coronary artery smooth muscle cells; actives raise or lower the signal;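 note: cell surface tissue factor protein level read by ELISA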
[3] = read-out: Interferon-gamma inducible Protein 10 (IP10), CXCL10 (gene 3627); test: BSK_hDFCGF_IP10: BioMAP Diversity Plus: hDFCGF Assay for Interferon-gamma inducible Protein 10 (IP10) Biomarker Activity (AID 2283053); conditions: primary human foreskin fibroblasts; actives raise or lower the signal
Method in brief: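 Primary human foreskin fibroblasts exposed to chemicals for 24 h. IP-10 measured by ELISA; changes fitted bidirectionally against DMSO baseline.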

[4] = read-out: Urokinase-type plasminogen activator receptor (uPAR), PLAUR (gene 5329); test: BSK_CASM3C_uPAR: BioMAP Diversity Plus: CASM3C Assay for Urokinase-type plasminogen activator receptor (uPAR) Biomarker Activity (AID 2283054); conditions: primary human coronary artery smooth muscle cells; actives raise or lower the signal;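 note: cell-surface uPAR protein level quantified by ELISA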
[5] = read-out: Vascular cell adhesion molecule 1 (VCAM1), VCAM1 (gene 7412); test: BSK_CASM3C_VCAM1: BioMAP Diversity Plus: CASM3C Assay for Vascular cell adhesion molecule 1 (VCAM1) Biomarker Activity (AID 2283055); conditions: primary human coronary artery smooth muscle cells; actives raise or lower the signal;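 note: VCAM-1 protein level quantified by ELISA on the cells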
[6] = read-out: Collagen III, COL3A1 (gene 1281); test: BSK_hDFCGF_CollagenIII: BioMAP Diversity Plus: hDFCGF Assay for Collagen III Biomarker Activity (AID 2283056); conditions: primary human foreskin fibroblasts; actives raise or lower the signal
Method in brief: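 Human foreskin primary fibroblasts were exposed to test chemicals for 24 h, after which collagen III was quantified by ELISA. Activity was fitted bidirectionally against DMSO as negative control and baseline.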

[7] = read-out: Epidermal growth factor receptor (EGFR), EGFR (gene 1956); test: BSK_hDFCGF_EGFR: BioMAP Diversity Plus: hDFCGF Assay for Epidermal growth factor receptor (EGFR) Biomarker Activity (AID 2283057); conditions: primary human foreskin fibroblasts; actives raise or lower the signal
Method in brief: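 Primary human foreskin fibroblasts (hDFCGF system), sampled 24 h after dosing; EGFR quantified by ELISA. Bidirectional fit relative to DMSO baseline; SRB total-protein staining in parallel cultures for cytotoxicity.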

[8] = read-out: Interleukin-8 (IL8), CXCL8 (gene 3576); test: BSK_hDFCGF_IL8: BioMAP Diversity Plus: hDFCGF Assay for Interleukin-8 (IL8) Biomarker Activity (AID 2283058); conditions: primary human foreskin fibroblasts; actives raise or lower the signal
Method in brief: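 hDFCGF human dermal fibroblasts; 24 h chemical exposure; IL-8 by ELISA; bidirectional curve fit vs DMSO baseline; gain or loss of signal scored.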

[9] = BSK_hDFCGF_Proliferation: Cell Proliferation Assessment in the BioMAP Diversity Plus: hDFCGF Assay (AID 2283059); conditions: primary human foreskin fibroblasts;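 note: curves fitted for both rise and fall of signal versus DMSO baseline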
Method in brief: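 Primary human foreskin fibroblasts, sub-confluent; […]; 10% TCA fix, 0.1% SRB stain, A560 total protein. Gain/loss fitted bidirectionally vs DMSO control.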

[10] = read-out: Macrophage colony-stimulating factor (MCSF), CSF1 (gene 1435); test: BSK_hDFCGF_MCSF: BioMAP Diversity Plus: hDFCGF Assay for Macrophage colony-stimulating factor (MCSF) Biomarker Activity (AID 2283060); conditions: primary human foreskin fibroblasts; actives raise or lower the signal
Method in brief: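 Human foreskin primary fibroblasts were treated with test chemical for 24 h, and M-CSF was then measured by ELISA. Data were fitted bidirectionally against DMSO as the negative control and activity baseline.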

[11] = BSK_hDFCGF_SRB: Viability Assessment in the BioMAP Diversity Plus: hDFCGF Assay (AID 2283061); conditions: primary human foreskin fibroblasts;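 note: cells exposed to compound for 24 h before the read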
Method in brief: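 Human foreskin primary fibroblasts were treated with compound and assessed 24 h after dosing. Total protein was measured by sulforhodamine B staining (0.1% SRB after 10% TCA fixation, 560 nm read) as a cytotoxicity marker, with bidirectional fitting against DMSO baseline.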

[12] = read-out: TIMP metallopeptidase inhibitor 1 (TIMP1), TIMP1 (gene 7076); test: BSK_hDFCGF_TIMP1: BioMAP Diversity Plus: hDFCGF Assay for TIMP metallopeptidase inhibitor 1 (TIMP1) Biomarker Activity (AID 2283062); conditions: primary human foreskin fibroblasts; actives raise or lower the signal
Method in brief: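 Primary human foreskin fibroblasts in the hDFCGF system were dosed with compound for 24 h, then TIMP-1 was measured by ELISA. Activity was fitted bidirectionally relative to DMSO control; parallel SRB staining assessed cytotoxicity.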

[13] = read-out: Matrix Metallopeptidase 1 (MMP1), MMP1 (gene 4312); test: BSK_hDFCGF_MMP1: BioMAP Diversity Plus: hDFCGF Assay for Matrix Metallopeptidase 1 (MMP1) Biomarker Activity (AID 2283064); conditions: primary human foreskin fibroblasts; actives raise or lower the signal
Method in brief: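 Primary human foreskin fibroblasts exposed to chemicals for 24 h; MMP1 measured by ELISA. Cytotoxicity tracked by SRB staining in parallel cultures; bidirectional fit relative to DMSO.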

[14] = read-out: Vascular cell adhesion molecule 1 (VCAM1), VCAM1 (gene 7412); test: BSK_hDFCGF_VCAM1: BioMAP Diversity Plus: hDFCGF Assay for Vascular cell adhesion molecule 1 (VCAM1) Biomarker Activity (AID 2283065); conditions: primary human foreskin fibroblasts; actives raise or lower the signal
Method in brief: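 Primary human foreskin fibroblasts (hDFCGF system) were dosed with chemical and VCAM-1 was measured by ELISA 24 h later. Bidirectional curve fitting used DMSO as negative control and activity baseline.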

[15] = read-out: Plasminogen activator inhibitor-1 (PAI1), SERPINE1 (gene 5054); test: BSK_hDFCGF_PAI1: BioMAP Diversity Plus: hDFCGF Assay for Plasminogen activator inhibitor-1 (PAI1) Biomarker Activity (AID 2283066); conditions: primary human foreskin fibroblasts; actives raise or lower the signal
Method in brief: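 Human foreskin fibroblast primary cells, 24 h chemical exposure; PAI-1 measured by ELISA. Bidirectional fitting relative to DMSO; parallel cultures stained with SRB for total protein to flag overt cytotoxicity.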

[16] = read-out: Intercellular Adhesion Molecule 1 (ICAM1), ICAM1 (gene 3383); test: BSK_KF3CT_ICAM1: BioMAP Diversity Plus: KF3CT Assay for Intercellular Adhesion Molecule 1 (ICAM1) Biomarker Activity (AID 2283067); conditions: primary human keratinocytes with fibroblasts; actives raise or lower the signal
Method in brief: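 Human keratinocyte plus foreskin fibroblast primary co-culture was exposed to chemical for 24 h. ICAM-1 was then quantified by ELISA, and the data were fit bidirectionally against DMSO as the negative control and baseline.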

[17] = read-out: Interferon-gamma inducible Protein 10 (IP10), CXCL10 (gene 3627); test: BSK_KF3CT_IP10: BioMAP Diversity Plus: KF3CT Assay for Interferon-gamma inducible Protein 10 (IP10) Biomarker Activity (AID 2283068); conditions: primary human keratinocytes with fibroblasts; actives raise or lower the signal
Method in brief: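 In a primary skin co-culture of keratinocytes and fibroblasts, IP-10 is quantified by ELISA at 24 h after dosing. SRB staining of parallel wells monitors overt toxicity. Curves are fitted both directions against DMSO.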

[18] = BSK_KF3CT_SRB: Viability Assessment in the BioMAP Diversity Plus: KF3CT Assay (AID 2283069); conditions: primary human keratinocytes with fibroblasts;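 note: fitted for both signal gain and loss against DMSO baseline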
Method in brief: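 Human keratinocyte and foreskin fibroblast co-culture exposed to chemical for 24 h. Total protein measured in parallel cultures by 0.1% sulforhodamine B staining after 10% TCA fixation, read at 560 nm; bidirectional fit relative to DMSO.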

[19] = read-out: Interleukin-1 alpha (IL1a), IL1A (gene 3552); test: BSK_KF3CT_IL1a: BioMAP Diversity Plus: KF3CT Assay for Interleukin-1 alpha (IL1a) Biomarker Activity (AID 2283070); conditions: primary human keratinocytes with fibroblasts; actives raise or lower the signal
Method in brief: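 Primary human keratinocyte plus foreskin fibroblast co-culture, dosed and measured at 24 h in 96-well plates. IL-1a level quantified by ELISA; bidirectional fit relative to DMSO.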

Measured: AC50

COC(=O)NS(=O)(=O)c1ccc(N)cc1
inactive: all assays above

CCOP(=S)(OCC)Oc1nc(Cl)n(C(C)C)n1
active: [3] 26.7 µM
inactive: all other assays above

COP(=O)(OC)O/C(C)=C/C(=O)N(C)C
inactive: all assays above

CCCCC(O)(Cn1cncn1)c1ccc(Cl)cc1Cl (centres undefined)
active: [3] 32.9 µM | [6] 29.9 µM | [9] 22.9 µM | [13] 12.7 µM | [15] 21.2 µM
inactive: all other assays above

CC(C)N1C(=O)c2ccccc2NS1(=O)=O
active: [3] 13.4 µM | [6] 0.144 µM | [12] 3.97 µM
inactive: all other assays above

Clc1cccc(C(Cl)(Cl)Cl)n1
active: [3] 29.8 µM
inactive: all other assays above

From PubChem BioAssay (EPA / NIEHS)
